Source: PubChem (National Center for Advancing Translational Sciences (NCATS))
An excerpt weighted towards active compounds, which were near 9.2% of everything screened.
NPC1 promoter act: qHTS Assay for NPC1 Promoter Activators | Huh7 NPC1 promoter luciferase reporter, 24 h | hit rate 2.4% among 320,000 | Potency, µM (highest dose often 9.22 µM), for the others: at the highest dose activation, hits mostly activators | AID 485313, 2010; note: % of control where 0% means no effect; nearly all actives have a fitted effect of over 60% in size
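Stably transfected Huh7 (NPC1 promoter→luciferase), 1500 cells/well in Opti-MEM + 10% FBS, 2 h settle, then compound 24 h at 37 °C. Luminescence after 10 min with Amplite reagent.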
Rab9 prom act: qHTS Assay for Rab9 Promoter Activators; Huh7 Rab9 promoter-luciferase reporter, luminescence, 24 h; Potency, µM (top dose mostly 9.22 µM), without a hit: top-dose activation, negative = inhibition, hits mostly activators; hit rate 2.8% among 320,000; AID 485297, 2010; note: % of control where 0% means no effect; nearly all actives have a fitted effect of over 60% in size
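Measured in stably transfected Huh7 cells bearing a Rab9 promoter–luciferase construct: 24 h compound treatment at 37 °C, followed by luminescence detection.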
ELG1 genotox: qHTS screen for small molecules that induce genotoxicity in human embryonic kidney (HEK293T) cells expressing luciferase-tagged ELG1 | HEK293T ELG1-luciferase reporter, luminescence, 16 h | Potency, µM (doses to about 46 µM), without a hit: at the highest dose activity change, positive = activation, actives largely listed as activators | hit rate 1.3% among 330,000 | AID 504466, 2011; note: % of control where 0% means no effect; nearly all actives have a fitted effect of over 60% in size
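HEK293T cells expressing luciferase-tagged ELG1 were exposed to compound or DMSO vehicle for 16 hr at 37 °C and 5% CO2. Luciferase activity was then measured with ONE-Glo after 30 min at room temperature.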
FLuc counter: qHTS profiling assay for firefly luciferase inhibitor/activator using purifed enzyme and Km concentrations of substrates (counterscreen for miR-21 project) | Luciferin 4-monooxygenase (Photinus pyralis), P08659 | purified FLuc, Km substrates, luminescence inhibition | Potency, µM (titrated, usually from 57.5 µM), inactives show at the highest dose activity change, negative = inhibition, hits mostly inhibitors | hit rate 6.9% among 360,000 | AID 588342, 2011;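 note: plate controls were vehicle for no effect and reference inhibitor for full effect; nearly all actives have a fitted effect of over 55% in size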
Target sequence (P08659 whole entry, looked up): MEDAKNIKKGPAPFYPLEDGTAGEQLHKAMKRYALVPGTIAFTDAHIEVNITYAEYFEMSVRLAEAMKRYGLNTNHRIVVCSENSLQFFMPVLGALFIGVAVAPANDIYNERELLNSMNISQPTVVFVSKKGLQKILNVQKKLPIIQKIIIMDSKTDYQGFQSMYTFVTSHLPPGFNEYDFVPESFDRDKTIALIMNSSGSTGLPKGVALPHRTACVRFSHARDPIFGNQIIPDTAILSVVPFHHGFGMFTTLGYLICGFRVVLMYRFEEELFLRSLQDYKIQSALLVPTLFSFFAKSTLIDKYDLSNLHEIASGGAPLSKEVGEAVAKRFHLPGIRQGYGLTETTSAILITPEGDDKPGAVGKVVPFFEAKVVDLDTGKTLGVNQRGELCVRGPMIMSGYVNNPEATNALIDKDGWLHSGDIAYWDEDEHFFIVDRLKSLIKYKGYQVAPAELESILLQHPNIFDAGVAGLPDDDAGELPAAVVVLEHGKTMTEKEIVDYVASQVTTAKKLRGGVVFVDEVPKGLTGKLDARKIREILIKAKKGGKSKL
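Purified P. pyralis luciferase, 10 nM final, with Km-level 10 uM D-luciferin and 10 uM ATP in 50 mM Tris acetate pH 7.5, 10 mM Mg acetate, 0.01% Tween-20, 0.05% BSA; 6-point qHTS titration about 60 µM downward; luminescence read.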
ELG1 repair inh: qHTS screen for small molecules that inhibit ELG1-dependent DNA repair in human embryonic kidney (HEK293T) cells expressing luciferase-tagged ELG1 | AID 504467, 2011 | HEK293T ELG1-luciferase reporter, luminescence, 16 h; DNA damage induced by 5-fluorouridine | hit rate 2.3% among 330,000 | Potency, µM (doses to about 46.1 µM), for inactives: at the highest dose activity change, negative = inhibition, usual class: inhibitors; note: % is set by controls: 0 for no effect and ±100 for the full control effect; nearly all actives have a fitted effect of over 55% in size
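Overnight (16 hr) co-exposure of 2,000 cells/well to 5-fluorouridine and compound at 37 °C preceded detection. Luciferase was quantified via ONE-Glo luminescence; loss of signal denotes inhibition.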
SMN2 splice up: qHTS Assay for Enhancers of SMN2 Splice Variant Expression | hit rate 2.8% among 210,000 | HEK293 SMN2-luciferase splicing reporter, luminescence, 30-36 h | AID 1458, 2008 | Potency, µM (doses to about 46.1 µM), for inactives: top-dose activity change, positive = activation, actives largely listed as activators; note: % of control where 0% means no effect; nearly all actives have a fitted effect of over 55% in size
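HEK293 cells carry an SMN2 […]–luciferase reporter in which exon 7 inclusion puts luciferase in frame. Cells were plated 10-12 h before compound addition, then incubated 30-36 h at 37C. ONE-Glo luminescence was read; sodium butyrate at 4.5 mM final served as control.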
* hit, by the source's call. Calls come from the whole dose curve; as a rule, active = well fitted curve in the direction sought with a large enough effect; inconclusive = small, poorly fitted or top-dose-only effect, or another doubt; inactive = no such curve, though single readings can be large; an effect the other way counts as inactive or inconclusive. Potency is the fitted concentration of half-maximal effect.

Screening Cc1oc2c(c1C(=O)c1ccccc1)C(=O)C(=O)c1ccccc1-2 returned NPC1 promoter act -46%, Rab9 prom act 8%, ELG1 genotox -19%, FLuc counter -5%, ELG1 repair inh inconclusive and SMN2 splice up -93%.
For Cc1cc2nc(-c3ccc(NC(=O)c4ccc(OCC(C)C)cc4)cc3)oc2cc1C the results were FLuc counter -12% and SMN2 splice up 1%.
Screening CC(C)(C)c1ccc(/C=N/OCC(=O)NCc2ccccc2)cc1 returned NPC1 promoter act 0%, Rab9 prom act -9%, ELG1 genotox -1%, FLuc counter 17µM*, ELG1 repair inh inconclusive and SMN2 splice up -14%.
For COc1ccc(NC(=O)[C@H](C)NC(N)=O)cc1S(=O)(=O)Nc1cc(C)ccc1Br the results were NPC1 promoter act -2%, Rab9 prom act 2%, ELG1 genotox -3%, FLuc counter -11%, ELG1 repair inh 10% and SMN2 splice up inconclusive.
For Cc1cccc(N/N=C2/COC(C)(C)CC2=O)c1 the results were NPC1 promoter act 3.2µM*, Rab9 prom act 3.2µM*, ELG1 genotox inconclusive, FLuc counter 8.5µM*, ELG1 repair inh inconclusive and SMN2 splice up 18µM*.
For O=S(=O)(O)c1cccc(N=Nc2c(O)ccc3ccccc23)c1 the results were NPC1 promoter act 1%, Rab9 prom act 0%, ELG1 genotox -1%, FLuc counter 24µM* and ELG1 repair inh 2%.
For O=[N+]([O-])c1cccc(-c2cc(-c3cc(Br)ccc3O)[nH]n2)c1 the results were NPC1 promoter act -3%, Rab9 prom act -1%, ELG1 genotox -10%, FLuc counter -11% and ELG1 repair inh 16µM*.
`S=C(NCCc1ccccc1)N1CCN(C23CC4CC(CC(C4)C2)C3)CC1` gave NPC1 promoter act -7%, Rab9 prom act -2%, ELG1 genotox -1%, FLuc counter 2%, ELG1 repair inh inconclusive and SMN2 splice up -53%.
COc1cc(/C=C2/CCc3ccccc3C2=O)cc(OC)c1OC was read as NPC1 promoter act 1%, Rab9 prom act -2%, ELG1 genotox -6%, FLuc counter inconclusive, ELG1 repair inh inconclusive and SMN2 splice up -53%.
For CCC(=O)Nc1cccc(NC(=S)NC(=O)c2cc3ccccc3o2)c1 the results were NPC1 promoter act 1.1µM*, Rab9 prom act 1.1µM*, ELG1 genotox 23µM*, FLuc counter 0.6µM*, ELG1 repair inh inconclusive and SMN2 splice up 2.8µM*.
Cc1ccccc1OCC(=O)Nc1ccc(S(=O)(=O)N(Cc2ccccc2)c2ccccc2)cc1 was read as FLuc counter -7%.
Cc1cc2nc(SCC(=O)Nc3ccccc3C(=O)O)[nH]c2cc1C was read as NPC1 promoter act 0%, Rab9 prom act -4%, ELG1 genotox inconclusive, FLuc counter 11µM*, ELG1 repair inh inconclusive and SMN2 splice up 30%.
Screening CCOC(=O)c1c(C)[nH]c(C(=O)OCCOc2ccccc2C)c1C returned NPC1 promoter act 4µM*, Rab9 prom act 4µM*, ELG1 genotox inconclusive, FLuc counter 3.4µM*, ELG1 repair inh inconclusive and SMN2 splice up 3.5µM*.
`CCc1ccc2nc(NC(=O)CN3C(=O)NC4(CCCC4)C3=O)sc2c1` gave ELG1 genotox 0% and ELG1 repair inh inconclusive.
CN(C)N=Nc1nc2c(c(=O)n(C)c(=O)n2C)n1CC1CO1 (centres undefined) was read as NPC1 promoter act -2%, Rab9 prom act -11%, ELG1 genotox inconclusive, FLuc counter 4% and ELG1 repair inh inconclusive.
CC(C)(C)C(=O)NC(=S)NNC(=O)c1ccc(Cl)cc1Cl was read as NPC1 promoter act 7%, Rab9 prom act -1%, ELG1 genotox 12%, FLuc counter -13%, ELG1 repair inh inconclusive and SMN2 splice up -17%.
CCOC(=O)C(NC(=O)c1ccc(Cl)cc1Cl)(Nc1ccc(C)cc1)C(F)(F)F (centres undefined) was read as NPC1 promoter act 4%, Rab9 prom act 0%, ELG1 genotox -6%, FLuc counter 0%, ELG1 repair inh 7% and SMN2 splice up 4%.
Screening CC(C)c1ccc(CN2CCN(C(=O)CCl)CC2)cc1 returned NPC1 promoter act -2%, Rab9 prom act 19%, ELG1 genotox -10%, FLuc counter -1%, ELG1 repair inh 0% and SMN2 splice up -35%.
`CC(C)(C)OC(=O)N1CCC(c2c(C(=O)NC3CCCCC3)cnn2-c2ccc(F)cc2F)CC1` gave FLuc counter -2%.
`O=C(NC(=S)N1CCN(c2ccccc2)CC1)c1ccc(S(=O)(=O)N2CCOCC2)cc1` gave NPC1 promoter act -4%, Rab9 prom act -12%, ELG1 genotox -5%, FLuc counter 0% and ELG1 repair inh 18µM*.
COc1ccc(C(=O)Nc2cc(OC)c(Cl)cc2OC)cc1 was read as NPC1 promoter act 16%, Rab9 prom act 9%, ELG1 genotox 1%, FLuc counter 21µM*, ELG1 repair inh inconclusive and SMN2 splice up 16%.
`Cc1ccc(NCc2nc3ccccc3n2C)c(C)c1` gave NPC1 promoter act 0.63µM*, Rab9 prom act 0.71µM*, ELG1 genotox 1µM*, FLuc counter 0.34µM* and ELG1 repair inh inconclusive.
Screening O=C(CSc1nccn1Cc1ccccc1)Nc1ccc2c(c1)OCCO2 returned FLuc counter 13µM*.
`CCCCc1nc2ccccc2n2c(-c3ccc(C)cc3)c3c(=O)n(C)c(=O)n(C)c3c12` gave FLuc counter 6% and SMN2 splice up 5%.
Screening O=C(CSc1ccc(Cl)cc1)Nc1ncccn1 returned NPC1 promoter act 6%, Rab9 prom act 13%, ELG1 genotox 3%, FLuc counter -10%, ELG1 repair inh inconclusive and SMN2 splice up 2%.
For COc1ccc(NC(=O)/C(C#N)=C/c2ccc[nH]2)c(OC)c1 the results were NPC1 promoter act 3.2µM*, Rab9 prom act inconclusive, ELG1 genotox 14%, FLuc counter -2% and ELG1 repair inh 4%.
`COc1ccccc1OCC(=O)Nc1ccc(Cl)cc1` gave NPC1 promoter act 13%, Rab9 prom act 20%, ELG1 genotox 14%, FLuc counter inconclusive, ELG1 repair inh inconclusive and SMN2 splice up inconclusive.
Screening CCC(=O)NC1(Cc2ccc(O)cc2)CCCCC1 returned NPC1 promoter act -3%, Rab9 prom act -4%, ELG1 genotox 0%, FLuc counter -1%, ELG1 repair inh 7% and SMN2 splice up 13%.
